Assay [1] has as its system RAW-Dual. Briefly: NF-kB SEAP reporter activity, fold change vs agonist alone; higher = enhanced NF-kB activity. Summed up: (§1)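 Library stock was pin-tooled at 50 nL into 384-well plates of RAW-Dual macrophages (50,000 cells/well, DMEM), followed 1 h later by a PRR agonist, and the cells were kept at 37 °C, 5% CO2. Supernatant collected after 20 hours was read for IRF by QuantiLuc luminescence and for NF-κB by QuantiBlue absorbance at 620 nm. Reporter activity is fold change over agonist-alone wells, and a well counted as cytotoxic when its IncuCyte confluency was below 70% of agonist controls in both mask sets.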

The subject of assay [2] is RAW-Dual. Briefly: NF-kB SEAP reporter activity, fold change vs agonist alone; cytotoxicity flag (confluency mask): not cytotoxic; higher = enhanced NF-kB activity. Summed up:
as §1

Assay [3] relates to RAW-Dual. In words: NF-kB SEAP reporter activity, fold change vs agonist alone; cytotoxicity flag (confluency mask): cytotoxic (confluency <70% of control); higher = enhanced NF-kB activity. Summed up:
as §1

Setting [4] is: library stock concentration (final ~1000-fold dilution): 10 mM, cytotoxicity flag (confluency mask): not cytotoxic, agonist: Imiquimod (TLR7) […].
Where [5] appears, read: library stock concentration (final ~1000-fold dilution): 10 mM, cytotoxicity flag (confluency mask): not cytotoxic, agonist: MPLA (TLR4) […].
[6] abbreviates: agonist: ODN 1826 (TLR9) 0.5 ug/mL.
The mark [7] stands for this setting: agonist: Pam2CSK4 (TLR2/6) 0.1 ug/mL.
[8] abbreviates: agonist: Pam3CSK4 (TLR2/1) 0.1 ug/mL.

The structures appear in SMILES notation. Over roughly 2,900 compounds, “NF-kB SEAP reporter activity, fold change vs agonist alone” has its median near 0.99; the highest 2% begin near 2.6. The list comes from a sample in which the highest values are over-represented; it also holds similar structures and randomly drawn compounds.

With `COCc1ccc(-c2ccc3ncc(C(N)=O)c(NC(C)C4CCOCC4)c3c2)cn1` (stereo not drawn), the “NF-kB SEAP reporter activity” value in the assay on RAW-Dual [1] (setting [4]) was determined as 0.993; in the assay on RAW-Dual [1] (setting [5]), 1.35.

As for `COCc1ccc(-c2ccc3ncc(C(N)=O)c(NC(C)C4CCOCC4)c3c2)cn1` (stereo not drawn) (library stock concentration (final ~1000-fold dilution): 10 mM), the “NF-kB SEAP reporter activity” value was 1.75 with RAW-Dual [2] (agonist: LPS (TLR4) 0.1 ug/mL), 1.19 in the assay with RAW-Dual [2] (setting [6]), 1.45 with RAW-Dual [2] (setting [7]) and 2.13 in the assay with RAW-Dual [2] (setting [8]).

`O=S(=O)(NCCN1CCNCC1)c1ccc(NC2CCCCC2)c(NCc2ccccc2)c1`: the “NF-kB SEAP reporter activity” value is 1.27 with RAW-Dual [1] (library stock concentration (final ~1000-fold dilution): 10 mM, cytotoxicity flag (confluency mask): cytotoxic (confluency <70% of control), agonist: Imiquimod (TLR7) […]) and 2.03 in the assay with RAW-Dual [1] (library stock concentration (final ~1000-fold dilution): 10 mM, cytotoxicity flag (confluency mask): cytotoxic (confluency <70% of control), agonist: MPLA (TLR4) […]).

With `O=S(=O)(NCCN1CCNCC1)c1ccc(NC2CCCCC2)c(NCc2ccccc2)c1` (library stock concentration (final ~1000-fold dilution): 10 mM), the “NF-kB SEAP reporter activity” value in the assay on RAW-Dual [3] (agonist: LPS (TLR4) 0.1 ug/mL) was found to be 1.57; in the assay on RAW-Dual [3] (setting [6]), 1.13; in the assay on RAW-Dual [3] (setting [7]), 1.04; in the assay on RAW-Dual [3] (setting [8]) it was 1.73.

Regarding `CN(C)CCCSC(=N)N.Cl.Cl`, the “NF-kB SEAP reporter activity” value in the assay on RAW-Dual [1] (setting [4]) was found to be 0.831; in the assay on RAW-Dual [1] (setting [5]), 0.973.

For the compound `CN(C)CCCSC(=N)N.Cl.Cl` (library stock concentration (final ~1000-fold dilution): 10 mM), the “NF-kB SEAP reporter activity” value in the assay with RAW-Dual [2] (agonist: LPS (TLR4) 0.1 ug/mL) turned out to be 1.14; in the assay on RAW-Dual [2] (setting [6]), 0.97; with RAW-Dual [2] (setting [7]) it was 1.01; in the assay on RAW-Dual [2] (setting [8]), 0.975.

In the case of `CC(C)CC(NC(=O)C1OC1C(=O)O)C(=O)NCCCCNC(=N)N` (stereo not drawn), the “NF-kB SEAP reporter activity” value with RAW-Dual [1] (setting [4]) came out at 0.971; with RAW-Dual [1] (setting [5]), 1.11.

For `CC(C)CC(NC(=O)C1OC1C(=O)O)C(=O)NCCCCNC(=N)N` (stereo not drawn) (library stock concentration (final ~1000-fold dilution): 10 mM), the “NF-kB SEAP reporter activity” value in the assay with RAW-Dual [2] (agonist: LPS (TLR4) 0.1 ug/mL) is 0.999; in the assay with RAW-Dual [2] (setting [6]), 1.01; with RAW-Dual [2] (setting [7]) it was 1.12; in the assay on RAW-Dual [2] (setting [8]), 1.12.

Regarding `CC(=O)C(=O)Oc1ccccc1C(=O)O` (library stock concentration (final ~1000-fold dilution): 10 mM), the “NF-kB SEAP reporter activity” value in the assay with RAW-Dual [2] (agonist: LPS (TLR4) 0.1 ug/mL) came out at 1.07; in the assay with RAW-Dual [2] (setting [6]), 1.04; with RAW-Dual [2] (setting [7]), 0.887; with RAW-Dual [2] (setting [8]), 1.12.

Consider `CC(=O)C(=O)Oc1ccccc1C(=O)O`, for which the “NF-kB SEAP reporter activity” value worked out at 1.46 in the assay on RAW-Dual [1] (setting [4]) and 1.68 in the assay on RAW-Dual [1] (setting [5]).

Regarding `NNC(=O)c1ccncc1` (library stock concentration (final ~1000-fold dilution): 10 mM), the “NF-kB SEAP reporter activity” value was 1.22 in the assay with RAW-Dual [2] (agonist: LPS (TLR4) 0.1 ug/mL), 1.05 in the assay on RAW-Dual [2] (setting [6]), 1.09 in the assay on RAW-Dual [2] (setting [7]) and 1.05 in the assay on RAW-Dual [2] (setting [8]).

For the compound `NNC(=O)c1ccncc1`, the “NF-kB SEAP reporter activity” value in the assay on RAW-Dual [1] (setting [4]) stood at 0.948; in the assay with RAW-Dual [1] (setting [5]) it was 1.05.

Regarding `O=C(N/N=C/c1c(O)ccc2ccccc12)c1ccncc1`, the entries for the “NF-kB SEAP reporter activity” value in the assay with RAW-Dual [1] (setting [4]) and with RAW-Dual [1] (setting [5]) were 2.57 and 1.75, respectively.

`O=C(N/N=C/c1c(O)ccc2ccccc12)c1ccncc1` (library stock concentration (final ~1000-fold dilution): 10 mM): the “NF-kB SEAP reporter activity” value in the assay with RAW-Dual [2] (agonist: LPS (TLR4) 0.1 ug/mL) amounted to 2.18; in the assay on RAW-Dual [2] (setting [6]), 2; with RAW-Dual [2] (setting [7]), 1.15; with RAW-Dual [2] (setting [8]), 1.92.

Turning to `O=S(=O)(N=Cc1c(O)ccc2ccccc12)c1cccs1` (library stock concentration (final ~1000-fold dilution): 10 mM), the “NF-kB SEAP reporter activity” value in the assay on RAW-Dual [2] (agonist: LPS (TLR4) 0.1 ug/mL) is 1.28; in the assay on RAW-Dual [2] (setting [6]) it was 0.662; with RAW-Dual [2] (setting [7]), 1.04; in the assay on RAW-Dual [2] (setting [8]), 0.853.

As to `O=S(=O)(N=Cc1c(O)ccc2ccccc12)c1cccs1`, the “NF-kB SEAP reporter activity” value was 0.768 in the assay on RAW-Dual [1] (setting [4]) and 1.03 with RAW-Dual [1] (setting [5]).

Turning to `Cl.c1ccc2c(-c3cnn4cc(-c5ccc(N6CCNCC6)cc5)cnc34)ccnc2c1` (library stock concentration (final ~1000-fold dilution): 10 mM water), the “NF-kB SEAP reporter activity” value is 0.64 in the assay on RAW-Dual [2] (agonist: LPS (TLR4) 0.1 ug/mL), 0.253 with RAW-Dual [2] (setting [6]), 0.171 in the assay on RAW-Dual [2] (setting [7]) and 0.354 in the assay on RAW-Dual [2] (setting [8]).

On to `Cl.c1ccc2c(-c3cnn4cc(-c5ccc(N6CCNCC6)cc5)cnc34)ccnc2c1`, for which the “NF-kB SEAP reporter activity” value in the assay on RAW-Dual [1] (library stock concentration (final ~1000-fold dilution): 10 mM water, cytotoxicity flag (confluency mask): not cytotoxic, agonist: Imiquimod (TLR7) […]) is 0.986; with RAW-Dual [1] (library stock concentration (final ~1000-fold dilution): 10 mM water, cytotoxicity flag (confluency mask): not cytotoxic, agonist: MPLA (TLR4) […]), 0.571.

With `CC(C)(C)C1NC(=O)OC2CCCC2OC/C=C/C(F)(F)c2nc3ccccc3nc2OC2CC(C(=O)NC3(C(=O)NS(=O)(=O)C4(C)CC4)CC3C(F)F)N(C2)C1=O` (stereo not drawn), the “NF-kB SEAP reporter activity” value worked out at 2.27 with RAW-Dual [1] (setting [4]) and 2.15 in the assay on RAW-Dual [1] (setting [5]).

On to `C=CC1CC1(NC(=O)C1CC2CN1C(=O)C(C(C)(C)C)NC(=O)OC1CC1CCCCCc1nc3ccc(OC)cc3nc1O2)C(=O)NS(=O)(=O)C1CC1` (stereo not drawn) (library stock concentration (final ~1000-fold dilution): 10 mM), for which the “NF-kB SEAP reporter activity” value in the assay with RAW-Dual [2] (agonist: LPS (TLR4) 0.1 ug/mL) was 1.3; in the assay on RAW-Dual [2] (setting [6]), 1.46; with RAW-Dual [2] (setting [7]), 0.913; in the assay with RAW-Dual [2] (setting [8]), 0.835.

Turning to `CC(C)(C)C1NC(=O)OC2CCCC2OC/C=C/C(F)(F)c2nc3ccccc3nc2OC2CC(C(=O)NC3(C(=O)NS(=O)(=O)C4(C)CC4)CC3C(F)F)N(C2)C1=O` (stereo not drawn) (library stock concentration (final ~1000-fold dilution): 10 mM), the “NF-kB SEAP reporter activity” value in the assay with RAW-Dual [2] (agonist: LPS (TLR4) 0.1 ug/mL) stood at 1.29; with RAW-Dual [2] (setting [6]), 2.62; in the assay with RAW-Dual [2] (setting [7]) it was 0.986; in the assay on RAW-Dual [2] (setting [8]), 2.09.

For `C=CC1CC1(NC(=O)C1CC2CN1C(=O)C(C(C)(C)C)NC(=O)OC1CC1CCCCCc1nc3ccc(OC)cc3nc1O2)C(=O)NS(=O)(=O)C1CC1` (stereo not drawn), the results for the “NF-kB SEAP reporter activity” value with RAW-Dual [1] (setting [4]) and with RAW-Dual [1] (setting [5]) were 1.3 and 1.22, respectively.

On to `CC(C)=CCCC(C)(OC1OC(CO)C(O)C(O)C1O)C1CCC2(C)C1C(O)CC1C3(C)CCC(O)C(C)(C)C3C(OC3OC(CO)C(O)C(O)C3OC3OCC(O)C(O)C3O)CC12C` (stereo not drawn), for which the “NF-kB SEAP reporter activity” value with RAW-Dual [1] (setting [4]) came out at 0.818; with RAW-Dual [1] (setting [5]) it was 0.958.

Values taken from the supplement of paper PMC10037445.
